Inconclusive results are not listed. Activity calls are given as the source filed them. Calls come from the whole dose curve; as a rule, active = well fitted curve in the direction sought with a large enough effect; inconclusive = small, poorly fitted or top-dose-only effect, or another doubt; inactive = no such curve, though single readings can be large; an effect the other way counts as inactive or inconclusive.
Columns and labels:
CRL-7250 = normal cell line; assay: Cytotoxic Profiling of Annotated Libraries Using Quantitative High-Throughput Screening (AID 1296008); details: Five cell lines viability, CellTiter-Glo ATP luminescence, 48-72 h; max response: stronger effect = lower value; note: nearly all actives have a fitted effect of over 60% in size; for max response: % is set by controls: 0 for no effect and ±100 for the full control effect
In short: (§1)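 Cells exposed to compounds for 48 or 72 hr at 37 degrees Celsius. Viability read as ATP-coupled luminescence with CellTiter-Glo after 10 min at room temperature.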

HEK293 = assay: as above; details: Five cell lines viability, CellTiter-Glo ATP luminescence, 48-72 h; max response: stronger effect = lower value
In short: as §1

HaCat [1] = assay: as above; details: Five cell lines viability, CellTiter-Glo ATP luminescence, 48-72 h; max response: stronger effect = lower value
In short: as §1

KB-3-1 = assay: as above; details: Five cell lines viability, CellTiter-Glo ATP luminescence, 48-72 h; max response: stronger effect = lower value
In short: as §1

NIH3T3 [2] = assay: as above; details: Five cell lines viability, CellTiter-Glo ATP luminescence, 48-72 h; max response: stronger effect = lower value
In short: as §1

HACAT [3] = assay: qHTS assay to identify novel small-molecules to repurpose for Merkel cell carcinoma treatment (AID 1296009); details: MCC and control cell lines, CellTiter-Glo viability, 72 h; at 44.8 µM (top of the series) unless noted; note: nearly all actives have a fitted effect of over 60% in size
In short: (§2)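 Cells were treated for 72 hr at 37 degree celsius with compounds in 8- or 11-point dose response. Viability was read by CellTiter-Glo luminescence, normalized to no-cell (cytotoxicity) and DMSO controls.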

NIH3T3 [4] = assay: as above; details: MCC and control cell lines, CellTiter-Glo viability, 72 h; at 44.8 µM (top of the series) unless noted
In short: as §2

C33A = assay: Primary qHTS to identify gynecologic anti-cancer compounds using libraries of approved drugs and bioactive compounds (AID 1345084); details: Gynecologic cancer cell panel viability, ATPlite luminescence, 48 h; series mostly up to 57.5 µM; note: % is set by controls: 0 for no effect and ±100 for the full control effect; nearly all actives have a fitted effect of over 55% in size
In short: (§3)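 In this quantitative HTS, cell killing is estimated from loss of ATP-dependent luciferase light. Cells see five compound concentrations over a 48 h exposure.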

CAOV3 = assay: as above; details: Gynecologic cancer cell panel viability, ATPlite luminescence, 48 h; series mostly up to 57.5 µM
In short: as §3

CASKI = assay: as above; details: Gynecologic cancer cell panel viability, ATPlite luminescence, 48 h; series mostly up to 57.5 µM
In short: as §3

Es-2 = assay: as above; details: Gynecologic cancer cell panel viability, ATPlite luminescence, 48 h; series mostly up to 57.5 µM
In short: as §3

HeLa = assay: as above; details: Gynecologic cancer cell panel viability, ATPlite luminescence, 48 h; series mostly up to 57.5 µM
In short: as §3

Hek293T = assay: as above; details: Gynecologic cancer cell panel viability, ATPlite luminescence, 48 h, control line for the selectivity index; series mostly up to 57.5 µM
In short: as §3

JEG-3 = assay: as above; details: Gynecologic cancer cell panel viability, ATPlite luminescence, 48 h; series mostly up to 57.5 µM
In short: as §3

OV90 = assay: as above; details: Gynecologic cancer cell panel viability, ATPlite luminescence, 48 h; series mostly up to 57.5 µM
In short: as §3

CCC(C)/C=C(C)/C=C/C(=O)C1CCC(O)C(C)(O)C1=O (stereo not given)
inactive: max response (CRL-7250) 4.93% | max response (HEK293) 0.989% | outcome (HaCat [1]) | max response (KB-3-1) 9.09% | outcome (NIH3T3 [2]) | outcome (HACAT [3]) | outcome (NIH3T3 [4]) | Potency (C33A) | Potency (CAOV3) | outcome (CASKI) | Potency (Es-2) | Potency (HeLa) | Potency (Hek293T) | Potency (JEG-3) | Potency (OV90)

COC(=O)C1(C)CCCC2(C)c3ccc(C(C)C)cc3C(O)C(O)C12 (stereo not given)
inactive: max response (CRL-7250) -3.44% | max response (HEK293) -25.7% | outcome (HaCat [1]) | outcome (KB-3-1) | outcome (NIH3T3 [2]) | outcome (HACAT [3]) | outcome (NIH3T3 [4]) | Potency (C33A) | Potency (CAOV3) | outcome (CASKI) | Potency (Es-2) | Potency (HeLa) | Potency (Hek293T) | Potency (JEG-3) | Potency (OV90)

CC1(C)C[C@@H]2[C@H](C1)[C@@]1(C)C[C@]13C(O)OC[C@]3(O)[C@H]2O (stereo not given in full)
inactive: max response (CRL-7250) -3.6% | max response (HEK293) -0.838% | outcome (HaCat [1]) | outcome (KB-3-1) | outcome (NIH3T3 [2]) | outcome (HACAT [3]) | outcome (NIH3T3 [4]) | Potency (C33A) | Potency (CAOV3) | outcome (CASKI) | Potency (Es-2) | Potency (HeLa) | Potency (Hek293T) | Potency (JEG-3) | Potency (OV90)

CC1(C)CC(NC(=O)C(=O)Nc2ccc(Cl)cc2)CC(C)(C)N1
inactive: max response (CRL-7250) -5.64% | max response (HEK293) -2.65% | outcome (HaCat [1]) | max response (KB-3-1) 4.82% | outcome (NIH3T3 [2]) | outcome (HACAT [3]) | outcome (NIH3T3 [4]) | Potency (C33A) | Potency (CAOV3) | outcome (CASKI) | Potency (Es-2) | Potency (HeLa) | Potency (Hek293T) | Potency (JEG-3) | Potency (OV90)

C[C@]12CCC[C@](C)(C(=O)O)C1[C@@H](O)[C@@H](O)C13CC(CCC12)C(CO)(O[C@@H]1O[C@H](CO)[C@@H](O)[C@H](O)[C@H]1O)C3 (stereo not given in full)
inactive: max response (CRL-7250) 4.72% | max response (HEK293) -8.27% | outcome (HaCat [1]) | max response (KB-3-1) 8.89% | outcome (NIH3T3 [2]) | outcome (HACAT [3]) inactive [at 17.4 µM] | outcome (NIH3T3 [4]) inactive [at 17.4 µM] | Potency (C33A) | Potency (CAOV3) | outcome (CASKI) | Potency (Es-2) | Potency (HeLa) | Potency (Hek293T) | Potency (JEG-3) | Potency (OV90)

CCC/C=C/C=C/C1CC(O)C(O)C(=O)C1CO (stereo not given)
inactive: outcome (CRL-7250) | max response (HEK293) -5.36% | outcome (HaCat [1]) | outcome (KB-3-1) | outcome (NIH3T3 [2]) | outcome (HACAT [3]) | outcome (NIH3T3 [4]) | Potency (C33A) | Potency (CAOV3) | outcome (CASKI) | Potency (Es-2) | Potency (HeLa) | Potency (Hek293T) | Potency (JEG-3) | Potency (OV90)

Nc1ncnc2c1ncn2[C@H]1O[C@@H](C(=O)N2CCN(CC(=O)Nc3cccc4c3CNC4=O)CC2)[C@H](O)[C@@H]1O
inactive: outcome (CRL-7250) | max response (HEK293) 1.78% | outcome (HaCat [1]) | outcome (KB-3-1) | outcome (NIH3T3 [2]) | outcome (HACAT [3]) | outcome (NIH3T3 [4]) | Potency (C33A) | Potency (CAOV3) | outcome (CASKI) | Potency (Es-2) | Potency (HeLa) | Potency (Hek293T) | Potency (JEG-3) | Potency (OV90)

CC1(C)CC[C@]2(C(=O)O[C@@H]3O[C@H](CO)[C@@H](O)[C@H](O)[C@H]3O)CC[C@]3(C)C(=CCC4[C@@]5(C)C[C@H](O)[C@H](O[C@@H]6OC[C@@H](O)[C@H](O)[C@H]6O)[C@@](C)(CO)C5CC[C@]43C)C2C1 (stereo not given in full)
inactive: max response (CRL-7250) -3.53% | max response (HEK293) -6.93% | outcome (HaCat [1]) | max response (KB-3-1) 9.53% | outcome (NIH3T3 [2]) | outcome (HACAT [3]) inactive [at 9.27 µM] | outcome (NIH3T3 [4]) inactive [at 9.27 µM] | activity change, negative = cytotoxicity (C33A) 6.67% [at 11.6 µM] | activity change, negative = cytotoxicity (CAOV3) 10.5% [at 11.6 µM] | activity change, negative = cytotoxicity (CASKI) 2.82% [at 11.6 µM] | activity change, negative = cytotoxicity (Es-2) 1.33% [at 11.6 µM] | activity change, negative = cytotoxicity (HeLa) 24.4% [at 11.6 µM] | activity change, negative = cytotoxicity (Hek293T) 12.6% [at 11.6 µM] | activity change, negative = cytotoxicity (JEG-3) 17% [at 11.6 µM] | activity change, negative = cytotoxicity (OV90) 6.42% [at 11.6 µM]

C=C1C2(C)CC3C4(C)C=CC(=O)OC(C)(C)C4CCC3(C)C1(C(=O)OC)C(=O)C(C)(O)C2=O (stereo not given)
inactive: max response (CRL-7250) -7.15% | max response (HEK293) -101% | outcome (HaCat [1]) | outcome (KB-3-1) | outcome (NIH3T3 [2]) | outcome (HACAT [3]) inactive [at 17.4 µM] | outcome (NIH3T3 [4]) inactive [at 17.4 µM] | Potency (C33A) | Potency (CAOV3) | outcome (CASKI) | Potency (Es-2) | Potency (HeLa) | Potency (Hek293T) | Potency (JEG-3) | Potency (OV90)

C[C@@H]1C[C@@H](O)[C@@]2(CO)C(CO)=CCC[C@@H]2[C@@]12C[C@@H](c1ccoc1)OC2=O
inactive: outcome (CRL-7250) | max response (HEK293) 4.88% | outcome (HaCat [1]) | max response (KB-3-1) 4% | outcome (NIH3T3 [2]) | outcome (HACAT [3]) | outcome (NIH3T3 [4]) | Potency (C33A) | Potency (CAOV3) | outcome (CASKI) | Potency (Es-2) | Potency (HeLa) | Potency (Hek293T) | Potency (JEG-3) | Potency (OV90)

C/C(=C\CCC(C)CCO)C(=O)OC[C@H]1O[C@@H](O[C@@H]2OC=C(C(=O)O)[C@H]3CC[C@](C)(O)[C@@H]23)C(O)[C@@H](O)C1O (stereo not given in full)
inactive: max response (CRL-7250) 3.02% | max response (HEK293) 4.12% | outcome (HaCat [1]) | outcome (KB-3-1) | outcome (NIH3T3 [2]) | outcome (HACAT [3]) inactive [at 17.4 µM] | outcome (NIH3T3 [4]) inactive [at 17.4 µM] | Potency (C33A) | Potency (CAOV3) | outcome (CASKI) | Potency (Es-2) | Potency (HeLa) | Potency (Hek293T) | Potency (JEG-3) | Potency (OV90)

CC(=O)O[C@@H]1[C@H](O[C@@H]2O[C@H](CO)[C@@H](O)[C@H](O)[C@H]2O)[C@@H](O[C@@H]2O[C@@H](C)[C@H](O)[C@@H](O[C@@H]3O[C@H](CO)[C@@H](O)[C@H](O)[C@H]3O)[C@H]2O)[C@H](OC(=O)[C@]23CCC(C)(C)C[C@H]2C2=CCC4[C@@]5(C)C[C@H](O)[C@H](O[C@@H]6O[C@H](C(=O)O)[C@@H](O)[C@H](O)[C@H]6O)[C@@](C)(C(=O)O)C5CC[C@@]4(C)[C@]2(C)CC3)O[C@@H]1C (stereo not given in full)
inactive: max response (CRL-7250) -5.6% | max response (HEK293) -5.4% | outcome (HaCat [1]) | outcome (KB-3-1) | outcome (NIH3T3 [2]) | outcome (HACAT [3]) inactive [at 9.27 µM] | outcome (NIH3T3 [4]) inactive [at 9.27 µM] | activity change, negative = cytotoxicity (C33A) 2.77% [at 6.55 µM] | activity change, negative = cytotoxicity (CAOV3) -7.98% [at 6.55 µM] | activity change, negative = cytotoxicity (CASKI) -0.483% [at 6.55 µM] | activity change, negative = cytotoxicity (Es-2) -0.374% [at 6.55 µM] | activity change, negative = cytotoxicity (HeLa) 0.873% [at 6.55 µM] | activity change, negative = cytotoxicity (Hek293T) 0.423% [at 6.55 µM] | activity change, negative = cytotoxicity (JEG-3) 0.0867% [at 6.55 µM] | activity change, negative = cytotoxicity (OV90) 12.5% [at 6.55 µM]

Source: PubChem BioAssay (NCATS)
